Structures are written as SMILES. Values joined by “and” are separate entries in the source; they are usually repeats but may differ in a detail not shown here. Equal values may be shown once. Where a structure was tested more than once in an assay, its records may differ in their call. Active and inactive are the calls of the source.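 The calls were made as follows, unless noted: active = inhibition at or above 50% relative to wild type and mutant plate controls; inactive = inhibition below 50%.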

One may read the inhibition as the change of the read-out against control, counted positive when it falls.

The nature of test [1]: inhibitors of TNFa-induced NFkB p65 translocation, primary screen, imaging, HUVEC, MLSMR starter and 10KST1 sets (AID 438;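 active = inhibition above 20% together with a positive visual image hit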;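 also: compound added about 3h40 before a 20 min TNFalpha stimulation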;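 as to inhibition: signal is the nuclear over cytoplasmic p65 intensity ratio per well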). Conditions: HUVEC TNFa-induced p65 nuclear translocation; cell count: measured here: nuclei count (cytotoxicity indicator), at 2.08 µM; inhibition: at 2 µM, stronger effect = higher value, 0% TNFa-plus-vehicle, 100% no-TNFa wells.
The nature of test [2]: reduction of polyQ htt aggregates in cells – imaging, exon1htt(103Q)mCFP cells, high-content imaging, primary screen (AID 483;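 active = visual image review flags a hit and inhibition of aggregation exceeds 20%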;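 also: compound exposure lasted 3 days before fixation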;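 as to nuclei count: percent of the per-plate median nuclei count of sample wells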). The settings on record: exon1htt(103Q)mCFP cell line, aggregate imaging, at 2 µM; inhibition of aggregation: stronger effect = higher value; nuclei count: measured here: cell count, toxicity.
The nature of test [3]: endothelial E-selectin expression blockers – imaging, HUVEC, immunofluorescence, MLSMR starter and 10KST1 sets, primary screen (AID 487;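 active = visually confirmed hit in the image check and inhibition above 20%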;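 as to inhibition: signal is fraction of cell area covered by stained E-selectin grains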;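 as to nuclei count: 100% = median nuclei count of all wells on the same plate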). Conditions: HUVEC TNFalpha-induced E-selectin immunofluorescence imaging, at 2 µM; inhibition: stronger effect = higher value; nuclei count: measured here: cell number, toxicity.
A short description of test [4]: Primary imaging screen for DUSP6 inhibitors that restore phospho-Erk in transfected HeLa cells, chemical complementation (AID 609;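 active = compounds giving at least 50% inhibition in the cell-based MKP-3 phosphatase rescue imaging test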;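 as to inhibition: phospho-Erk level distribution per well compared with pooled transfected vehicle control wells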). Conditions: HeLa MKP-3 transfected, phospho-Erk imaging KS statistic, at 10 µM, cells stimulated with TPA for 15 min.
Test [5] concerns the target Dual specificity protein phosphatase 6 (Homo sapiens) (UniProt Q16828). The test is described as above. Conditions: HeLa MKP-3 transfected, phospho-Erk imaging KS statistic; at 10 µM; stronger effect = higher value; cells stimulated with TPA for 15 min.
For test [6], the target named is Voltage-gated potassium channel subunit beta-2 (Rattus norvegicus) (UniProt P62483). As to the kind of experiment: inhibitors of rat Kvbeta2 reductase activity – biochemical, NADPH fluorescence, primary screen (AID 622;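 active = fluorescence slope higher than the sample average by over 3 SD, cut at about -0.22 in these data, passing the limit was not always enough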;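 also: slope of raw intensity against log time taken from 70 to 1610 s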). Conditions: recombinant KvBeta, 4-cyanobenzaldehyde reduction, at 10 µM, stronger effect = higher value.
Sequence of Voltage-gated potassium channel subunit beta-2 (Rattus norvegicus) (P62483 whole entry, looked up): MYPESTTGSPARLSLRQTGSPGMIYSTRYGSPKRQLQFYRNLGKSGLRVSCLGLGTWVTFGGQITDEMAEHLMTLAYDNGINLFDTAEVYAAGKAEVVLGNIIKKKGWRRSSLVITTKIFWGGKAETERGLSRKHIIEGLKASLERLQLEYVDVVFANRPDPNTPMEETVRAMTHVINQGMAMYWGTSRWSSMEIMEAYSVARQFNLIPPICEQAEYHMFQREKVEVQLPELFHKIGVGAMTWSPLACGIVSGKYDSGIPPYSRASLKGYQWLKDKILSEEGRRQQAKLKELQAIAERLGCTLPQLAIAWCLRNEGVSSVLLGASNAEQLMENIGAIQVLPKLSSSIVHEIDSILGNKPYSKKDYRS
For test [7] the target is unchanged. As to the kind of experiment: enhancers of rat Kvbeta2 NADPH turnover – biochemical, NADPH fluorescence, primary screen (AID 623;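 active = NADPH fluorescence slope more negative than the mean of all samples by about 3 SD, 99.7% confidence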;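 also: fluorescence intensity change per second fitted from 20 to 320 s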). Conditions: Recombinant KvBeta, NADPH fluorescence decrease slope, 10 min; at 10 µM; stronger effect = lower value.
Test [8] deals with Alpha-2C adrenergic receptor (Homo sapiens) (UniProt P18825). As to the kind of experiment: compounds altering alpha2C-coupled GIRK flux – cell-based, HEK293 alpha2C/GIRK1/2, thallium flux, primary screen (AID 624;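 active = fluorescence slope after compound addition differing from the mean of all screened samples at 99.7% confidence, in either direction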;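 also: slope of fluorescence ratio to pre-addition baseline per second over 15 to 24 s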). Conditions: thallium flux BTC fluorescence, at 10 µM, actives lie on both sides.
Sequence of Alpha-2C adrenergic receptor (Homo sapiens) (P18825 whole entry, looked up): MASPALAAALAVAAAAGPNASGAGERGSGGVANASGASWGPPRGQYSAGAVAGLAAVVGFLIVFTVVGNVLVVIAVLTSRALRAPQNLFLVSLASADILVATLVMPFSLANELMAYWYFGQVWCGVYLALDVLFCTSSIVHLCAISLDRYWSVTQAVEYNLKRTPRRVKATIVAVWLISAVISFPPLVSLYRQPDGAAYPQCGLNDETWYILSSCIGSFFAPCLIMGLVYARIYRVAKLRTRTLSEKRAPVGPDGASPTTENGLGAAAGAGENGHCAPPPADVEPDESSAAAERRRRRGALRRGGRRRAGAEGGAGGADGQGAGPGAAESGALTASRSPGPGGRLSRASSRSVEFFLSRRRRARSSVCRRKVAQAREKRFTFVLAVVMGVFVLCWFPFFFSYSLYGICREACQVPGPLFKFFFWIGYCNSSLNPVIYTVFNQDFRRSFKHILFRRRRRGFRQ
Test [9] is described as follows: inhibitors of larval lipid processing in zebrafish, primary screen, whole organism, PED6 fluorescence, gall bladder and intestine (AID 686;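 active = a full or partial loss of lipid-probe fluorescence in the fish gall bladder, intestine or both, judged by eye; inactive = no fluorescence loss, or compound toxic to the fish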;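 also: larvae 5 to 7 days old with five fish per well; signal comes from phospholipase A2 cleavage of quenched PED6 carried via bile; overnight exposure to compound and PED6 before scoring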). The settings on record: Zebrafish larvae PED6 lipid processing, fluorescence scoring; screened at 20 µM (by protocol).
Test [10] in a line: loss of swimming-algae plug formation – whole organism, Chlamydomonas reinhardtii, WT vs cilia-less mutant, absorbance, 96-well, primary screen (AID 463189).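 Also: 0% = wild type cc124 cells in DMSO and 100% = ciliumless bld1 mutant cells.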 Conditions: Chlamydomonas reinhardtii gravitaxis, OD600 absorbance, 2 days; at 10 µM; stronger effect = higher value.
Test [11] in a line: blockers of RIG-like receptor reporter activation – cell-based, Sendai virus stimulus, luciferase, 10K MLSCN set, TLR/RLR signaling modifier project, primary screen (AID 602276;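 active = inhibition at or above 50% at 10 µM; inactive = inhibition below 50%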;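 also: firefly luciferase from ISG56 promoter only with Renilla not read in this screen; 0% = Sendai virus plus DMSO and 100% = medium plus DMSO without virus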). Conditions: HEK293 RL24 IRF3 luciferase reporter, at 10 µM, stronger effect = higher value.
Test [12] is described as follows: TLR3 IRF3 reporter activation blockers – cell-based, poly I:C stimulus, luciferase, 10K MLSCN set, primary screen (AID 602277;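 active = inhibition of the reporter signal at or above 50%; inactive = inhibition below 50%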). The settings on record: HEK293-TLR3 RL24 IRF3 luciferase reporter, at 10 µM, stronger effect = higher value. For orientation: A reporter such as luciferase makes a cellular process visible.
[13] abbreviates: measured here: cell density z-score.
Setting [14] is: measured here: nuclear c-Myc green intensity z-score.
Where [15] appears, read: measured here: nuclear pErk red intensity z-score, stronger effect = higher value.

Sequence of Dual specificity protein phosphatase 6 (Homo sapiens) (Q16828 whole entry, looked up): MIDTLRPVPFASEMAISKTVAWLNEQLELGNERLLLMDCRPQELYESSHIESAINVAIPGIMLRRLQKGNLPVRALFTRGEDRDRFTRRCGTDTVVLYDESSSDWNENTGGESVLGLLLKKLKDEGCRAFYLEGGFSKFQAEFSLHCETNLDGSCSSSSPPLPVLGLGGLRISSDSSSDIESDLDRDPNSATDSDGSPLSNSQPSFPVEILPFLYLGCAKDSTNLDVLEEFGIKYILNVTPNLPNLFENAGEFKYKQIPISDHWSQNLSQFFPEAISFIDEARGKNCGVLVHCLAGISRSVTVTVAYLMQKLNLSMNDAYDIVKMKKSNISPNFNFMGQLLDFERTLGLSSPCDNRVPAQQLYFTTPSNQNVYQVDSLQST

As for `CO[C@@]1(NC(=O)CSCC#N)C(=O)N2C(C(=O)O)=C(CSc3nnnn3C)CS[C@@H]21`, the cell count in [1] was determined as 632. Moreover, the inhibition was -3.9% (inactive) in [1]; -96.3% (inactive) in test [3]; 19.2% (inactive) in [5]; 5.45% (inactive) and -4.17% (inactive) in [10]; 7.82% (inactive) in test [11]; 28.6% (inactive) in [12]. The inhibition of aggregation in test [2] is 3.8% (inactive). Moreover, the nuclei count in [2] came out at 103%; in test [3] it was 143%. In addition, the values for the z-score in [4] (setting [13]), in test [4] (setting [14]) and in test [4] (setting [15]) were 0.71, -0.314 and -0.547, respectively. Further, the fluorescence slope in test [6] was -0.497 (inactive). In [7], the NADPH fluorescence slope is -7e-05 (inactive). In addition, the slope in [8] is 0.00536 (inactive). In addition, the compound was classed as inactive in test [9].

Regarding `CN1CCN(/C=N/c2sc3c(c2C#N)CCCCC3)CC1`, the cell count in [1] was 536. In addition, the inhibition in test [1] was -4.8% (inactive); in test [3], -74.7% (inactive); in test [5] it was -4.27% (inactive); in test [10], 135% (active); in test [11], -35.3% (inactive); in [12], -83.9% (inactive). In [2], the inhibition of aggregation is 2.6% (inactive). For the same compound, the figures for the nuclei count in test [2] and in [3] were 116% and 108%, respectively. Moreover, the z-score was -3.34 in [4] (setting [13]), 0.909 in [4] (setting [14]) and 1.9 in test [4] (setting [15]). In addition, the fluorescence slope in test [6] is -0.42 (inactive). Moreover, the NADPH fluorescence slope in test [7] is -6e-06 (inactive). Moreover, in test [8], the slope was 0.00496 (inactive). In addition, the compound was classed as inactive in [9].

As for `CN(Cc1ccccc1)Cc1c[nH]c2ccccc12`, the cell count in test [1] worked out at 531. Further, the inhibition in test [1] is -15.1% (inactive); in test [3] it was -35.1% (inactive); in test [5] it was -4.27% (inactive); in test [10] it was 22.7% (inactive); in test [11] it was 13.3% (inactive); in test [12], 24.2% (inactive). Also, the inhibition of aggregation in [2] was -1% (inactive). In addition, the values for the nuclei count in test [2] and in test [3] were 83.3% and 121%, respectively. The z-score in test [4] (setting [13]) is -0.293; in test [4] (setting [14]) it was -1.22; in test [4] (setting [15]) it was -1.11. The fluorescence slope in [6] was -0.409 (inactive). For the same compound, in test [7], the NADPH fluorescence slope is -4.2e-05 (inactive). Also, in test [8], the slope is 0.00379 (inactive). In addition, the outcome in test [9] was inactive.

For `COC(=O)CSc1nc2sc3c(c2c(=O)n1C1CCCCC1)CCN(C)C3`, in test [1], the cell count was found to be 390. The inhibition in test [1] was -4.4% (inactive); in test [3], -127% (inactive); in test [5], -8.59% (inactive); in test [10] it was 14.6% (inactive); in test [11] it was 15.7% (inactive); in test [12] it was 38.9% (inactive). Moreover, the inhibition of aggregation in test [2] is -16% (inactive). Besides, the nuclei count in [2] stood at 102%; in test [3] it was 140%. In addition, the z-score in test [4] (setting [13]) is -0.811; in [4] (setting [14]) it was -0.963; in [4] (setting [15]), 1.03. Also, the fluorescence slope in test [6] is -0.289 (inactive). Further, the NADPH fluorescence slope in test [7] is 2e-05 (inactive). Further, the slope in [8] was 0.00385 (inactive). In addition, the result in test [9] was inactive.

As to `Cc1nc2sccn2c(=O)c1CCN1CCC(=C(c2ccccc2)c2ccc(F)cc2)CC1`, the cell count in test [1] was 635. In addition, the inhibition was -7.7% (inactive) in [1]; -100% (inactive) in [3]; 17.3% (inactive) in [5]; 24.7% (inactive) and 164% (active) in [10]; 18.4% (inactive) in test [11]; 19.4% (inactive) in test [12]. In addition, in test [2], the inhibition of aggregation was 5% (inactive). In addition, the nuclei count was determined as 114% in test [2] and 123% in test [3]. Further, the z-score in [4] (setting [13]) was -1.15; in [4] (setting [14]), 0.767; in test [4] (setting [15]), 0.616. The fluorescence slope in [6] is -0.433 (inactive). Further, in test [7], the NADPH fluorescence slope is -1.2e-05 (inactive). In addition, in test [8], the slope is 0.00383 (inactive). Moreover, the outcome in [9] was inactive.

These data come from PubChem BioAssay.
